PLAP act – activates human placental alkaline phosphatase; purified PLAP enzyme, luminescent substrate read-out; active compounds read high; P05187; activation fold at 20 µM; hit rate 1.2% among 96,000; in the data active = activation fold above about 2
M1 antag – M1 muscarinic receptor (rat) antagonism; AID 628; CHO-M1 cells, Fluo-4 calcium, ACh EC80 antagonist mode; active compounds read low; B-score at 10 µM; P08482; hit rate 3.4% among 64,000;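 active = calcium fluorescence response, raw or row-and-column corrected B-score, differing from the plate sample mean either way at a set confidence level, mostly lower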
Cav32 inh – inhibitors of human Cav3.2 T-type calcium channel; Cav3.2-expressing cells, Fluo-4 calcium fluorescence FDSS; active compounds read low; B-score at 10 µM; hit rate 4% among 100,000;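 active = single-dose well whose peak fluorescence ratio is a statistical outlier from its plate by either plate-standardised score or position-corrected B-score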
Target sequence (O95180 whole entry, looked up): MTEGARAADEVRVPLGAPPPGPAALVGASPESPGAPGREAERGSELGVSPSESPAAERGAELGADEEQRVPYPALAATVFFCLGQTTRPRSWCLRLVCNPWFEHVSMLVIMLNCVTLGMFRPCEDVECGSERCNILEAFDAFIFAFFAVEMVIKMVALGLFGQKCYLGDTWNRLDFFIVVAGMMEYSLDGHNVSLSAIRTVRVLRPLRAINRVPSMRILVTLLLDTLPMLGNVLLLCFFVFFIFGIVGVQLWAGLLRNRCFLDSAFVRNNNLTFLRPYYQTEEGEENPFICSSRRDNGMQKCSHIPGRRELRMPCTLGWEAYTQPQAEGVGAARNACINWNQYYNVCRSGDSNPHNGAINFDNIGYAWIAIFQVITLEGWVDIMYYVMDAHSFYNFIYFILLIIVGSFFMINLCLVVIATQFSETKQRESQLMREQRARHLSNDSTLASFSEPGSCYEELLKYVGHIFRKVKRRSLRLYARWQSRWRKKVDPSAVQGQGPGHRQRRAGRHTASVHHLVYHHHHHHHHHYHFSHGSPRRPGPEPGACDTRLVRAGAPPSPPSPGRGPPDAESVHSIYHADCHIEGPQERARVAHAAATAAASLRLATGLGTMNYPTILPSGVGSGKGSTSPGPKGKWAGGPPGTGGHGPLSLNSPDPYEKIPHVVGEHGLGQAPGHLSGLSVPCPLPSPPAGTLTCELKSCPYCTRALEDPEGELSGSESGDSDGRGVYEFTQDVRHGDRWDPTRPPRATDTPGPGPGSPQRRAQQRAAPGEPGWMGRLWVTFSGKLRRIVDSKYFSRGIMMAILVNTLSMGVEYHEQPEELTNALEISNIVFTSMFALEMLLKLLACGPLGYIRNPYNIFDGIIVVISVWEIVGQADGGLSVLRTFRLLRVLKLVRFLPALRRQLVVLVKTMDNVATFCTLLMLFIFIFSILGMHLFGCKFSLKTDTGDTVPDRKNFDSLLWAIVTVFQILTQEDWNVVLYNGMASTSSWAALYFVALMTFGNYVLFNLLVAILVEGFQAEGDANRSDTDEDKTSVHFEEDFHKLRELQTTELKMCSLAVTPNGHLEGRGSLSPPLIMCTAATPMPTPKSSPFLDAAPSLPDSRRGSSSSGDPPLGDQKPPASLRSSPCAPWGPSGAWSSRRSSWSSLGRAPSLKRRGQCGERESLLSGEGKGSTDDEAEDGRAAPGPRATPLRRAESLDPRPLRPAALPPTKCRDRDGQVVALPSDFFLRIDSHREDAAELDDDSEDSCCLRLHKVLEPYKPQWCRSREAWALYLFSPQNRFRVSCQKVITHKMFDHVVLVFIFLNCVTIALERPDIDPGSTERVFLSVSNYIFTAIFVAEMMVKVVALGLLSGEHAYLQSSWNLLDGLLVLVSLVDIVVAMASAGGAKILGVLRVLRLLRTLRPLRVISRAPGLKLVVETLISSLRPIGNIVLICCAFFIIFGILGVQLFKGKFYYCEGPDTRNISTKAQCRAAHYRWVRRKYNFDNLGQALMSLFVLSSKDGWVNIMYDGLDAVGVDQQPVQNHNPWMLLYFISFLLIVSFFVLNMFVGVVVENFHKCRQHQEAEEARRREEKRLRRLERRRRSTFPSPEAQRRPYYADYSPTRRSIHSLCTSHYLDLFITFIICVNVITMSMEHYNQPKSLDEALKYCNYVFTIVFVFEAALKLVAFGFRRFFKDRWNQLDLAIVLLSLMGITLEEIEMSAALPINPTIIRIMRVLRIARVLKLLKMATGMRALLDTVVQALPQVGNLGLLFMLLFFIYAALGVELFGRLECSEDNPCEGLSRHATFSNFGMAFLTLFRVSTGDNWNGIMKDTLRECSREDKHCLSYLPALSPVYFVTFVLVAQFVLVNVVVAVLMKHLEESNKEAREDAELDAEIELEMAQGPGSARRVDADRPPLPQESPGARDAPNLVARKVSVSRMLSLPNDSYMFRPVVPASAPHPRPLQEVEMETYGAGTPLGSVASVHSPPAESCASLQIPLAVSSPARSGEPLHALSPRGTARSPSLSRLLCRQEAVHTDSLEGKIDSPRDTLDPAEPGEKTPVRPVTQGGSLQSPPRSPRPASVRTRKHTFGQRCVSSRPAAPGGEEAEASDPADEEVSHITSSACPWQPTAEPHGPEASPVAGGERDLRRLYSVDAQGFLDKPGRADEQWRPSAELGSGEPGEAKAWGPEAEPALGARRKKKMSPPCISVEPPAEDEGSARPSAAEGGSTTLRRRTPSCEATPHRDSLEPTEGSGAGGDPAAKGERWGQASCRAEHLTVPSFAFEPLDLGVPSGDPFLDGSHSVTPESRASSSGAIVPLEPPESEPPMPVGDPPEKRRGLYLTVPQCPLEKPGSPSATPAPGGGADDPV
Her2 expr inh – lowers expression of human Her2 kinase; P04626; SKBR-3 HER2 protein level, AlphaScreen, 18-24 h; active compounds read low; HER2 level % of control, % at 10 µM; hit rate 0.69% among 65,000;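 active = HER2 level under 5% of the carrier-only control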;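 note: 100% = DMSO carrier and 0% = 500 nM PU-H71 HSP90 inhibitor; lower value means stronger loss of Her2 protein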
M1 ag – M1 muscarinic receptor agonism. hit rate 3% among 64,000. CHO-M1 cells, Fluo-4 calcium fluorescence, agonist mode; active compounds read high. B-score at 10 µM;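 active = fluorescence rise, raw or as B-score row- and column-corrected plate score, outside the 99.7% band of its plate's samples, either direction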
* = called active by the depositor; . = no result shown. Hits are enriched below; roughly 7.9% of the tested compounds scored in any of these assays.

SMILES	PLAP act	M1 antag	Cav32 inh	Her2 expr inh	M1 ag
Cc1ccc(CNCc2cc3c(C(C)(C)C)nn(-c4ccccc4)c3[nH]c2=O)cc1	2.1*	.	-0.191	.	.
CC1(C)N=C(SCC(=O)Nc2ccc(Cl)cc2Cl)C(c2ccccc2)=N1	1.1	.	-5.65*	.	.
CCN(CCCNC(=O)CCc1nc(-c2ccc(OC)cc2)no1)c1cccc(C)c1	1.5	0	-8.81*	55.0	0.379
CCOc1ccc2[nH]c(=O)c(CN(CC3CCCN3CC)C(=O)NCc3ccccc3)cc2c1 (stereo not given)	1.6	-0.0618	-0.621	84.8	-0.0104
O=C(CN1C(=O)C2CC=CCC2C1=O)Nc1nnc(SCc2ccc(Cl)cc2)s1 (stereo not given)	1.3	.	-4.47*	.	.
O=C(CSc1nc(N2CCCCC2)nc(N2CCCCC2)n1)N1CCc2ccccc21	1.2	1.09	.	99.8	0.0402
CC(=O)Nc1cccc(OCC(O)Cn2c(C)nc3ccccc32)c1 (stereo not given)	.	.	0.879	.	.
Cc1nn(C)cc1C1C2=C(CC(C)(C)CC2=O)N(c2ccccc2)C2=C1C(=O)CC(C)(C)C2	2*	.	1.68	.	.
O=C1c2ccccc2C(Nc2ccc(S(=O)(=O)N3CCOCC3)cc2)N1Cc1ccco1 (stereo not given)	1.2	.	2.19	.	.
CC(=O)c1ccc(Oc2ncnc3sccc23)c(CN2CCOCC2)c1	.	0.0286	1.58	98.2	-2.85*
Cc1cc(C)nc(NC2=NCC(=O)N2c2ccc3c(c2)OCCO3)n1	2*	-1.43	-1.14	122.9	-0.377
CCOc1ccccc1NC(=O)c1c(NC(=O)CNCc2ccco2)sc2c1CCC2	1	-8.13*	.	80.6	-0.594
N#Cc1nc(-c2cccs2)oc1N1CCN(Cc2ccccc2)CC1	1.2	0.19	-0.822	105.8	0.00695
CCOCCCNC(=S)N1C2CCC1CC(NC(=O)NC13CC4CC(CC(C4)C1)C3)C2 (stereo not given)	1.7	.	0.799	.	.
CC(=O)COc1ncn(-c2ccccc2)n1	1.1	.	-4.37*	.	.
CCCn1nnc(NC(=O)c2cccc(Cl)c2)n1	1.1	.	0.713	.	.
CCOC(=O)N1CCC(N2C(=O)c3ccccc3C2Nc2c(C)cccc2C)CC1 (stereo not given)	1.5	.	.	.	.
Cc1ccc2[nH]c(=O)c(CN(Cc3ccc4c(c3)OCO4)Cc3nnnn3Cc3ccco3)cc2c1	1.4	-0.000935	-5.76*	91.9	-1.16
O=C(NC1CC1)c1nc2c(nnn2Cc2ccccc2Cl)c(=O)[nH]1	.	.	-1.12	.	.
COc1cccc(Nc2ncccc2C(=O)NCc2ccccc2)c1	0.6	0.586	-1.53	94.2	3.75*
COc1ccc(-c2noc(CCC(=O)N3CCN(c4cc(C)ccc4C)CC3)n2)cc1	1.8	0.168	-6.91*	109.6	0
CCOc1ccc(/C(O)=C2\C(=O)C(=O)N(c3cc(C)on3)C2c2ccccc2OC)cc1 (stereo not given)	1	0.512	-0.191	-22.0*	0.645
Cc1ccc(/C=C/C(=O)c2cc(Br)ccc2OC(=O)c2ccco2)cc1	0.8	.	-0.756	.	.
CC(C)Oc1ccc(C(=O)N(Cc2ccco2)C2CCS(=O)(=O)C2)cc1 (stereo not given)	1	0.17	0.687	65.3	0.00102
CN(C)/C=N/c1cc(=O)n(C)c(=O)n1Cc1ccccc1	.	.	2.15	.	.
SMILES	PLAP act	M1 antag	Cav32 inh	Her2 expr inh	M1 ag
Cc1cc(C(=O)CSc2nnc(N)s2)c(C)n1CCc1ccc(F)cc1	0.9	0.505	-0.893	102.8	-1.08
CS(=O)(=O)c1nc(-c2ccco2)cc(C(F)(F)F)n1	1.2	-0.0434	0.278	-22.4*	-0.201
CCN(CC)C(=O)CSc1nc(-c2cccs2)cc(-c2cccs2)c1C#N	.	.	-5.99*	.	.
C/C(=N\NC(=O)C1CCCN(S(=O)(=O)c2ccccc2)C1)c1ccccn1 (stereo not given)	2*	.	2.93	.	.
CCOc1nc(NC2CCCCC2)nc(NC(C)(C)C)n1	.	.	-5.33*	.	.
CCn1nc(C(=O)OCC(=O)c2c[nH]c3ccccc23)c2ccccc2c1=O	1.3	-1.26	-0.0343	84.6	6.09*
CC(C)Cn1c(N)c(C(=O)COC(=O)CC23CC4CC(CC(C4)C2)C3)c(=O)n(C)c1=O	1.5	.	-0.753	.	.
O=c1c2ccccc2nc(SCc2ccccc2)n1Cc1ccco1	0.9	-0.563	-5.81*	116.9	1.68
O=C(CSc1nc2ccncc2[nH]1)Nc1ccccc1C(F)(F)F	1.9	-1.26	-0.891	107.8	-0.514
CCC(CO)n1cnnc1-c1ccncc1 (stereo not given)	0.9	1.18	-0.0773	117.2	0.000196
COc1ccc(-c2ccnc3nc(N4CCN(c5ccccc5)CC4)nn23)cc1	1.6	.	-1.08	.	.
COc1cc(CNCc2ccccn2)ccc1OCc1cccc(Cl)c1	1.9	.	-0.558	.	.
CC1CCN(S(=O)(=O)c2ccc(NC(=O)Cc3ccccc3)cc2)CC1	1.7	.	-5.92*	.	.
O=C(NC1CCCCC1)c1nc2c(nnn2Cc2ccccc2Cl)c(=O)[nH]1	.	0.656	-5.3*	66.1	1.91
CCOC(=O)c1c(C)oc2c1c(C(c1cccnc1)N1CCOCC1)c(O)c1ccccc12 (stereo not given)	1.4	.	0.983	.	.
CCOC(=O)Cc1[nH]nc2c1C(c1cccc(OC)c1OC)C(C#N)=C(N)O2 (stereo not given)	2.2*	0.876	-0.924	113.9	-0.000464
COc1cccc(CN2CCN(C(=O)c3cccc4ccccc34)CC2)c1OC	1.6	0.461	-4.54*	81.4	-0.47
CCc1cc2c(=O)c(-c3cnn(-c4ccccc4)c3)c(C)oc2c(CN2CCCCC2)c1O	1.3	.	-1.88	.	.
O=C(NCc1ccc(OC(F)(F)F)cc1)C12CN(Cc3ccccc3)CC1C(c1cccc([N+](=O)[O-])c1)=NO2 (stereo not given)	1.3	.	-3.77*	.	.
C(=C\CSc1ncn[nH]1)/CSc1ncn[nH]1	2.7*	-0.875	.	96.0	0.359
O=C(Nc1cc(Cl)cc(Cl)c1)c1ccc(Cn2c(=O)[nH]c3ccsc3c2=O)cc1	.	.	0.999	.	.
CCCCCCCCn1c(=O)c(C(=O)OCC)c(O)c2ccccc21	1.6	.	-7.43*	.	.
CCN(CC)C(=O)CC(c1ccccc1)c1ccco1 (stereo not given)	1.4	.	0.109	.	.
COc1cccc(N=Nc2c(=O)[nH]n3c(=O)cc(C)[nH]c23)c1	2*	.	0.945	.	.
CCn1c(COc2ccccc2)nnc1SCC(=O)CC(=O)Nc1ccccc1OC	1.4	0.0485	-0.184	56.3	-0.0307
SMILES	PLAP act	M1 antag	Cav32 inh	Her2 expr inh	M1 ag
COC(=O)c1cc2oc(C)cc2n1CC(=O)Nc1cc(C)cc(C)c1	0.8	0.0776	-0.75	65.2	-0.0823
Cc1cc(C)nc(NC2=NCC(=O)N2c2ccccc2)n1	2.4*	-0.387	-0.0702	138.1	-0.0568
O/N=C(\c1ccc(Cl)cc1)c1ncc(C(F)(F)F)cc1Cl	0.6	.	-6.05*	.	.
Cc1c(NC(=O)c2n[nH]c(=O)c3ccccc23)c(=O)n(-c2ccccc2)n1C	1.2	.	-0.178	.	.
CCOC(=O)c1sc(=S)n(Cc2ccccc2)c1N	0.8	-0.407	-6.68*	63.9	0.315
Cc1nc(CS(=O)c2ccc(Cl)cc2)cc(NCc2ccc(Cl)cc2Cl)n1 (stereo not given)	1.4	.	-5.75*	.	.

Bioassay records as filed in PubChem.
